Assay results: PubChem BioAssay (NCATS)
Inconclusive results are not listed. Calls of active or inactive are those of the source. Unless noted, calls come from the whole dose curve.

Columns and labels:
[1] = biological target: Estrogen receptor (Homo sapiens) (UniProt P03372); assay: qHTS assay for small molecule antagonists of estrogen receptor alpha signaling (AID 588513; active = well fitted curve in the direction sought with a large enough effect in the signal ratio, with a control signal flat, not every such curve was filed as active; the % refers to the signal ratio; note: % is set by controls: 0 for no effect and ±100 for the full control effect)
Sequence of Estrogen receptor (Homo sapiens) (P03372 whole entry, looked up): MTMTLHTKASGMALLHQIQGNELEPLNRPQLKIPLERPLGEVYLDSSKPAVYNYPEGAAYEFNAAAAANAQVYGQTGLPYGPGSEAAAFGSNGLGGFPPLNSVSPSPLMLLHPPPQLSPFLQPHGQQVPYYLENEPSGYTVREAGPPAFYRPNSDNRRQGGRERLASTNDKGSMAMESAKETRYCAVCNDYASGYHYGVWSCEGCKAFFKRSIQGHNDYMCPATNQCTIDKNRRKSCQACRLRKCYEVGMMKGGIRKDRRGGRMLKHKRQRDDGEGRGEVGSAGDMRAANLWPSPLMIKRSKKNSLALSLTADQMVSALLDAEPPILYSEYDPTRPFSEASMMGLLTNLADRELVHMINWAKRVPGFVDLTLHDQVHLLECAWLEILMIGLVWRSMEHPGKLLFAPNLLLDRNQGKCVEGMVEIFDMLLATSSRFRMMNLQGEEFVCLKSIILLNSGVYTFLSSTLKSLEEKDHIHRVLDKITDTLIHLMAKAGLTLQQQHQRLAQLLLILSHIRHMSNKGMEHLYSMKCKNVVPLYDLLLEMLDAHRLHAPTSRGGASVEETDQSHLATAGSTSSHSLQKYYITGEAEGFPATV
Summary of the method: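 Fluorescence from CCF4 substrate after 2 h at room temperature gave reporter activity; cells had been exposed to compound and 0.5nM 17-beta-estradiol for 18 h at 37 C. Hill-equation fitting yielded IC50 and maximal response.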

[2] = biological target: Estrogen receptor (Homo sapiens) (UniProt P03372); assay: qHTS assay for small molecule agonists of estrogen receptor alpha signaling (AID 588514);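 note: 0% = vehicle only and 100% = reference agonist; nearly all actives have a fitted effect of over 70% in size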
Summary of the method: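 EC50 and efficacy came from Hill fits of beta-lactamase reporter signal (CCF4 dye, 2 h at room temperature) scaled between DMSO and 20 nM 17-beta-estradiol. Agonist mode: HEK293 ER-alpha-UAS-bla cells in charcoal/dextran-stripped serum medium, 18 h compound exposure at 37 C.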

[3] = biological target: Androgen receptor (Homo sapiens) (UniProt P10275); assay: qHTS assay for small molecule agonists of androgen receptor signaling (AID 588515; active = well fitted curve in the direction sought with a large enough effect in the signal ratio, with a control signal flat; the % refers to the signal ratio; note: % is set by controls: 0 for no effect and ±100 for the full control effect); settings: AR-UAS-bla HEK293, beta-lactamase ratio, agonist 16 h; activation: stronger effect = higher value
Sequence of Androgen receptor (Homo sapiens) (P10275 whole entry, looked up): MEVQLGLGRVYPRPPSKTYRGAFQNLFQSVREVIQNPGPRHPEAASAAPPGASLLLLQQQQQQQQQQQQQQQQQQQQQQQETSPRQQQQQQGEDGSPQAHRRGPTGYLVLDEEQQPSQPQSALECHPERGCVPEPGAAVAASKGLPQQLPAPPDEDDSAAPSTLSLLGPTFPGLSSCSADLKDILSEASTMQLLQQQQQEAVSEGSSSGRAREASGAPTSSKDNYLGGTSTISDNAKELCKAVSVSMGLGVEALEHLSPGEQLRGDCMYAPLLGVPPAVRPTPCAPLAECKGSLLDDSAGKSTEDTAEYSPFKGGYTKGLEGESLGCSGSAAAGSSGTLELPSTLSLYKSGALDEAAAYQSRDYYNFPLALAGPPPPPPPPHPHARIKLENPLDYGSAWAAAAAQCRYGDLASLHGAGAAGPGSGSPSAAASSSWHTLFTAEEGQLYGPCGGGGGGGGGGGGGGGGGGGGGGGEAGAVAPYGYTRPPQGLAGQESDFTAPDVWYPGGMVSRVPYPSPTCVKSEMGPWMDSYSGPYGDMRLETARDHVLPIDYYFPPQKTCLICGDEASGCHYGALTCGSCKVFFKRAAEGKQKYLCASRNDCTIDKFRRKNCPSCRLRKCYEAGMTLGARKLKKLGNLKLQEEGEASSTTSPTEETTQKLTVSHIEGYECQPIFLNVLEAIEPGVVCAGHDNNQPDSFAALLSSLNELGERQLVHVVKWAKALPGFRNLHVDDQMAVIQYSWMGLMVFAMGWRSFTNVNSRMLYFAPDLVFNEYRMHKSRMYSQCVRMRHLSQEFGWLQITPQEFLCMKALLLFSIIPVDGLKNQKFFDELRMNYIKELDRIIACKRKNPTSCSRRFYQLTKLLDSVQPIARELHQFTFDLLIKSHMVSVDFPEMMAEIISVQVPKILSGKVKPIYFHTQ
Summary of the method: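 Stimulation of an AR-responsive β-lactamase reporter in GripTite HEK293 cells was measured after 16 h compound exposure at 37 °C, via CCF4 fluorescence after 2 h RT. EC50 from Hill fits, normalized to R1881 at 30 nM.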

[4] = biological target: Androgen receptor (Homo sapiens) (UniProt P10275); assay: qHTS assay for small molecule antagonists of androgen receptor signaling (AID 588516; active = well fitted curve in the direction sought with a large enough effect in the signal ratio, with a control signal flat, not every such curve was filed as active; the % refers to the signal ratio; note: % is set by controls: 0 for no effect and ±100 for the full control effect)
Summary of the method: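 Cells were plated and incubated 5 h, compounds added in titration, then R1881 (10 nM final) as agonist. After 16 h at 37 C, CCF4 substrate was loaded for 2 h at room temperature and fluorescence measured.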

[5] = biological target: Bile acid receptor (Homo sapiens) (UniProt Q96RI1); assay: qHTS assay for small molecule antagonists of farnesoid X receptor signaling (AID 588526); note: % is set by controls: 0 for no effect and ±100 for the full control effect
Summary of the method: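 Beta-lactamase reporter antagonist mode: HEK293T FXR-UAS-bla cells, titrated compound, CDCA stimulation, 16 h 37 C, CCF4 dye 2 h RT. Data normalized to CDCA 50 uM and DMSO; Hill-fit IC50.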

[6] = biological target: Glucocorticoid receptor (Homo sapiens) (UniProt P04150); assay: qHTS assay for small molecule agonists of glucocorticoid receptor signaling (AID 588532; active = well fitted curve in the direction sought with a large enough effect in the signal ratio, with a control signal flat; the % refers to the signal ratio;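 note: 100% = dexamethasone at 0.1 µM and 0% = DMSO only wells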); settings: HeLa MMTV-bla, beta-lactamase ratio, agonist, 18 h; stronger effect = higher value; percent of dexamethasone control, DMSO zero
Sequence of Glucocorticoid receptor (Homo sapiens) (P04150 whole entry, looked up): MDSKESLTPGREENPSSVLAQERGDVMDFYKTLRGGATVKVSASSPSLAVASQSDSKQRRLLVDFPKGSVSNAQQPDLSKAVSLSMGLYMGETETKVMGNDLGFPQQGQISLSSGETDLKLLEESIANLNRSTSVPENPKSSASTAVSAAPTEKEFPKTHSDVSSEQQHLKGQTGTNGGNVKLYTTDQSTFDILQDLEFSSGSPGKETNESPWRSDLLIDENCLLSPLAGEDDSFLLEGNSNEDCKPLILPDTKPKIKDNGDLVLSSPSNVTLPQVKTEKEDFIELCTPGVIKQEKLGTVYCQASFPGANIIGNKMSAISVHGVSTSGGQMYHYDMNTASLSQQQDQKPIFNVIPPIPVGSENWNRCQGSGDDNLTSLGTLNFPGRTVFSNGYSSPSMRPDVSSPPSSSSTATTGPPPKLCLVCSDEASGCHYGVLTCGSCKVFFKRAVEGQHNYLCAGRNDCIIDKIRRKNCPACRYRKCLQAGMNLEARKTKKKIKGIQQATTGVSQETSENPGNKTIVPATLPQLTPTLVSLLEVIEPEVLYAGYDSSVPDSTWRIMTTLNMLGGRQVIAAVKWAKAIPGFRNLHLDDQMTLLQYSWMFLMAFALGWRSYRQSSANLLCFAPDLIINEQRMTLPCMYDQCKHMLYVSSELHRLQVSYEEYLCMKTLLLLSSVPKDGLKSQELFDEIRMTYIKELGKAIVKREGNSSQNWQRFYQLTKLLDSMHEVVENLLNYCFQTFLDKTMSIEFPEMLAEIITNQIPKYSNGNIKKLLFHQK
Summary of the method: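 Agonist-mode qHTS: GRE-driven beta-lactamase in HeLa cells exposed 18 h to titrated compounds (up to 92 uM), then CCF4 ratio read after 2 h at RT; Hill-fitted EC50, efficacy relative to 0.1 uM dexamethasone.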

[7] = biological target: Glucocorticoid receptor (Homo sapiens) (UniProt P04150); assay: qHTS assay for small molecule antagonists of glucocorticoid receptor signaling (AID 588533; active = well fitted inhibition curve with a large enough effect in the signal ratio, with a control signal flat, not every such curve was filed as active; the % refers to the signal ratio)
Summary of the method: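 Antagonist-mode qHTS: compound titrations added to GRE-bla HeLa cells, then dexamethasone 2 nM final; 18 h, 37 C. CCF4 FRET fluorescence normalized to dexamethasone and DMSO; IC50 from Hill fit.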

[8] = biological target: Peroxisome proliferator-activated receptor gamma (Homo sapiens) (UniProt P37231); assay: qHTS assay for small molecule agonists of peroxisome proliferator-activated receptor gamma signaling (AID 588536; active = well fitted curve in the direction sought with a large enough effect in the signal ratio, with a control signal flat, not every such curve was filed as active; the % refers to the signal ratio;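 note: 0% = DMSO basal wells and 100% = rosiglitazone at 2 µM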)
Sequence of Peroxisome proliferator-activated receptor gamma (Homo sapiens) (P37231 whole entry, looked up): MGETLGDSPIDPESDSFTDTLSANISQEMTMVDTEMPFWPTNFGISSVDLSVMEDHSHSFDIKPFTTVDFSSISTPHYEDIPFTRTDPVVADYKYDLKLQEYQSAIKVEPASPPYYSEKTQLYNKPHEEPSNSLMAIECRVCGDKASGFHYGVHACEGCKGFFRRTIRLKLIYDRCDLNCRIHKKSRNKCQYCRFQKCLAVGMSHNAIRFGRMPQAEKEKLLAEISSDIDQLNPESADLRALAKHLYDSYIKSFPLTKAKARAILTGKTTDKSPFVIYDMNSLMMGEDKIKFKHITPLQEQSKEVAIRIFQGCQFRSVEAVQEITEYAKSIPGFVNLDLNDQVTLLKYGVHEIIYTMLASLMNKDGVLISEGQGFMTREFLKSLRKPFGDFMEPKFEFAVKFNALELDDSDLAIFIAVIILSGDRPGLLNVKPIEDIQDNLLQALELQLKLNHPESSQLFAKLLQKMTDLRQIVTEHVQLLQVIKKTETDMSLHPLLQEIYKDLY
Summary of the method: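 This is an agonist-mode beta-lactamase reporter assay in HEK293 PPAR-gamma-UAS-bla cells with 1% charcoal/dextran FBS. Compound titrations ran 16 h at 37 C before CCF4 detection. EC50 and efficacy are Hill fits scaled to 2 uM rosiglitazone (100%) and DMSO basal.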

[9] = biological target: Peroxisome proliferator-activated receptor gamma (Homo sapiens) (UniProt P37231); assay: qHTS assay for small molecule antagonists of peroxisome proliferator-activated receptor gamma signaling (AID 588537; active = well fitted inhibition curve with a large enough effect in the signal ratio, with a control signal flat, not every such curve was filed as active; the % refers to the signal ratio;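 note: reporter cells co-stimulated with 50 nM rosiglitazone agonist during compound treatment; % of control where 0% means no effect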)
Summary of the method: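 Antagonist-mode β-lactamase reporter screen run as a titration series. HEK293 PPARγ-UAS-bla cells are stimulated with rosiglitazone (50 nM final) for 16 h, then CCF4 is read at 460/530 nm. Data are scaled between DMSO and rosiglitazone and fitted to the Hill equation.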

[10] = qHTS assay for small molecule agonists of retinoid X receptor alpha signaling (AID 588544); settings: HEK293T RXRa-UAS-bla, beta-lactamase reporter, 18 h; 530 nm emission;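 for activation: 0% = DMSO basal wells and 100% = reference agonist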
[11] = biological target: Retinoic acid receptor RXR-alpha (Homo sapiens) (UniProt P19793); assay: as above
Sequence of Retinoic acid receptor RXR-alpha (Homo sapiens) (P19793 whole entry, looked up): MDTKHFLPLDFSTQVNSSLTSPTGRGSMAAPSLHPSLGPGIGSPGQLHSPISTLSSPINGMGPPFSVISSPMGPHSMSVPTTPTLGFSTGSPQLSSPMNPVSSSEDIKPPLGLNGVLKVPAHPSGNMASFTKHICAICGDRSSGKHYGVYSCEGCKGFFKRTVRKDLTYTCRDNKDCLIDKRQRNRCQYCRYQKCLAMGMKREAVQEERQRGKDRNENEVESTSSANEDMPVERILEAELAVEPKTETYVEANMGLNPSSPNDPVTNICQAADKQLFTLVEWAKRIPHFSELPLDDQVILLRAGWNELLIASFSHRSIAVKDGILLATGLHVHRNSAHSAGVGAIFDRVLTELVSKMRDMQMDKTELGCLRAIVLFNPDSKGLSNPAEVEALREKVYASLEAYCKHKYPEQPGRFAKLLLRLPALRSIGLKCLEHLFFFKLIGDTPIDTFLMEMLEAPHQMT

[12] = biological target: Thyroid hormone receptor beta (Homo sapiens) (UniProt P10828); assay: qHTS assay for small molecule agonists of thyroid hormone receptor beta signaling (AID 588545)
Sequence of Thyroid hormone receptor beta (Homo sapiens) (P10828 whole entry, looked up): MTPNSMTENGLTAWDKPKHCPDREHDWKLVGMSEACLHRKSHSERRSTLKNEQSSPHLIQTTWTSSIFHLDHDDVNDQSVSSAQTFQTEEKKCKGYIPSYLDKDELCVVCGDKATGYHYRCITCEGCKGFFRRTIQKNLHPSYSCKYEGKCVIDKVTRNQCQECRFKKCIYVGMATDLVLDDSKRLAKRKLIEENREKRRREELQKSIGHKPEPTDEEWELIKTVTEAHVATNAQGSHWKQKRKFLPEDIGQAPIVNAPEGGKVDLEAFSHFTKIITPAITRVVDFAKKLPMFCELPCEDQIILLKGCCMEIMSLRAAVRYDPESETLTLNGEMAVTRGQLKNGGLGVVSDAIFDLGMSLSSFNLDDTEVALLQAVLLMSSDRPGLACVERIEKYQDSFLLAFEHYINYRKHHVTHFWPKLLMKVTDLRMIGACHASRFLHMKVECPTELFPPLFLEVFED
Summary of the method: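 HEK 293 TR-UAS-bla; agonist mode; 18 hrs, 37 C; CCF4, ex 405/em 460 and 530 nm; norm. T3 10 nM = 100%, DMSO = 0%; Hill fit → EC50, efficacy.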

[13] = qHTS assay for small molecule antagonists of retinoid X receptor alpha signaling (AID 588546; active = well fitted inhibition curve with a large enough effect in the signal ratio, with a control signal flat, not every such curve was filed as active; the % refers to the signal ratio); settings: HEK293T RXRa-UAS-bla, beta-lactamase ratio, antagonist mode; measured here: W530 green channel, cytotoxicity proxy
Summary of the method: (§1)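 Beta-lactamase reporter inhibition, read as CCF4 fluorescence ratio (ex 405, em 460/530 nm) after 2 h at RT. HEK293T UAS-bla cells, 2500/well, were stimulated with 9-cis-RA at 500 or 100 nM final alongside test compound for 18 h at 37 C.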

[14] = biological target: Retinoic acid receptor RXR-alpha (Homo sapiens) (UniProt P19793); assay: as above; settings: HEK293T RXRa-UAS-bla, beta-lactamase ratio, antagonist mode
Summary of the method: as §1

[15] = biological target: Thyroid hormone receptor beta (Homo sapiens) (UniProt P10828); assay: qHTS assay for small molecule antagonists of thyroid hormone receptor beta signaling (AID 588547; active = well fitted inhibition curve with a large enough effect in the signal ratio, with a control signal flat, not every such curve was filed as active; the % refers to the signal ratio); settings: TR-UAS-bla HEK293, beta-lactamase ratio, antagonist mode, 18 h
Summary of the method: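 Inhibition of T3-driven (0.4nM final) beta-lactamase reporter activity was measured over 0.59 nM to 92 uM compound after 18 h at 37 C. The cells were GripTite HEK293 TR-UAS-bla in charcoal/dextran-stripped serum, with CCF4 ratio read-out and IC50 from Hill fits.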

[16] = qHTS assay for small molecule activators of the p53 signaling pathway (AID 651743; active = well fitted activation curve with a large enough effect in the signal ratio, not every such curve was filed as active; the % refers to the signal ratio; note: series mostly up to about 92 µM; % of control where 0% means no effect); settings: HCT-116 p53RE-bla, beta-lactamase FRET ratio, 16 h; activation: stronger effect = higher value
Summary of the method: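 After 16 hours compound treatment at 37 C, HCT-116 cells stably expressing p53RE-driven beta-lactamase were loaded with LiveBLAzer B/G FRET substrate for 2 hours at room temperature. Fluorescence intensity served as the p53 activation read-out.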

[17] = qHTS assay for small molecule activators of the nuclear factor-kappa B (NF-kB) signaling pathway (AID 651749; active = well fitted activation curve with a large enough effect in the signal ratio; the % refers to the signal ratio; note: series mostly up to about 77 µM; % of control where 0% means no effect); settings: NF-kB-bla ME-180 cells, beta-lactamase FRET ratio, 16 h; activation: stronger effect = higher value
Summary of the method: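 Activation measured after 16 hr compound treatment at 37C, 5% CO2, of 2,000 ME-180 cells/well stably expressing an NF-kB response element–driven beta-lactamase reporter, via FRET-disruption fluorescence.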

[18] = qHTS assay for environmental chemicals that activate the Aryl hydrocarbon Receptor (AhR) signaling pathway (AID 651777; active = well fitted curve in the direction sought with a large enough effect; an effect the other way counts as inactive or inconclusive; note: % of control where 0% means no effect; nearly all actives have a fitted effect of over 15% in size); settings: 1A2-DRE human hepatoma cells, luciferase, 24 h; activation: stronger effect = higher value
Summary of the method: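 AhR activation is scored as a rise in luciferase from a stable DRE–CYP1A2 promoter construct in human hepatoma cells. Treatment lasts 24 hr at 37 C; detection uses One-Glo after 30 min at room temperature.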

[19] = biological target: Peroxisome proliferator-activated receptor alpha (Homo sapiens) (UniProt Q07869); assay: qHTS assay for small molecule agonists of the peroxisome proliferator-activated receptor alpha (PPARalpha) signaling pathway (AID 651778; active = well fitted curve in the direction sought with a large enough effect; an effect the other way counts as inactive or inconclusive; note: % of control where 0% means no effect); settings: PathHunter PPARalpha complementation, chemiluminescence, 6 h; max response: stronger effect = higher value
Summary of the method: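 Chemiluminescence from complemented enzyme reported PPARalpha activation in cells after 6 hr of compound treatment at 37 C. The detection reagent was incubated for 60 min at room temperature, and compounds were scored as agonists.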

[20] = qHTS assay for small molecule agonists of the antioxidant response element (ARE) signaling pathway measured by Nrf2-dependant transcriptional activity (AID 720636; active = well fitted curve in the direction sought with a large enough effect in the repeat runs; an effect the other way counts as inactive or inconclusive;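 note: HepG2 cells with an ARE-driven luciferase reporter; % of control where 0% means no effect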)
Summary of the method: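 First, ARE-luc HepG2 cells attached for 6 hr at 37 C in 1% dialyzed FBS medium. Next, compound or DMSO was added and incubated 16 hr. Finally, ONE-Glo reagent was added and luminescence measured after 30 min.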

[21] = qHTS assay for small molecule agonists of the antioxidant response element (ARE) signaling pathway measured by Nrf2-dependant transcriptional activity - cell viability counter screen (AID 720653; active = well fitted curve in the direction sought with a large enough effect in the repeat runs; an effect the other way counts as inactive or inconclusive; note: % is set by controls: 0 for no effect and ±100 for the full control effect); settings: ARE-bla HepG2 viability, CellTiter-Glo ATP luminescence, 16 h; max response: stronger effect = lower value
Summary of the method: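 Cytotoxicity counter screen: intracellular ATP quantified by CellTiter-Glo luminescence in the same ARE-bla HepG2 plates, after 16 h compound exposure and a 2 h beta-lactamase substrate step.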

[22] = qHTS assay for cell viability of HEK293 cells (AID 743288; active = well fitted curve in the direction sought with a large enough effect; an effect the other way counts as inactive or inconclusive; note: % is set by controls: 0 for no effect and ±100 for the full control effect; nearly all actives have a fitted effect of over 50% in size); settings: ATP luminescence (CellTiter-Glo), 18 h; max response: stronger effect = lower value
Summary of the method: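 Viable-cell counts were inferred from luciferase-based ATP content in HEK293 cells seeded at 2,000/well, pre-incubated ≥5 h, then dosed with DMSO-solubilised compounds for 18 h at 37 C.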

[23] = qHTS assay for cell viability of the p53RE-bla HCT-116 cell line (AID 743292; active = well fitted curve in the direction sought with a large enough effect; an effect the other way counts as inactive or inconclusive; note: % is set by controls: 0 for no effect and ±100 for the full control effect; nearly all actives have a fitted effect of over 55% in size)
Summary of the method: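 Quantitative high-throughput format: compounds in DMSO were pinned onto p53RE-bla HCT-116 cells (4,000/well) and incubated 16 h at 37 C. Total intracellular ATP, read by CellTiter-Glo luminescence, reflects viable cell number.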

[24] = biological target: Nuclear receptor subfamily 1 group I member 2 (Rattus norvegicus) (UniProt Q9R1A7); assay: qHTS assay for small molecule activators of the rat pregnane X receptor (rPXR) signaling pathway (AID 651751; call rule not given here; note: 0% is about no effect); settings: rPXR reporter cells, luciferase (One-Glo), 24 h
Sequence of Nuclear receptor subfamily 1 group I member 2 (Rattus norvegicus) (Q9R1A7 whole entry, looked up): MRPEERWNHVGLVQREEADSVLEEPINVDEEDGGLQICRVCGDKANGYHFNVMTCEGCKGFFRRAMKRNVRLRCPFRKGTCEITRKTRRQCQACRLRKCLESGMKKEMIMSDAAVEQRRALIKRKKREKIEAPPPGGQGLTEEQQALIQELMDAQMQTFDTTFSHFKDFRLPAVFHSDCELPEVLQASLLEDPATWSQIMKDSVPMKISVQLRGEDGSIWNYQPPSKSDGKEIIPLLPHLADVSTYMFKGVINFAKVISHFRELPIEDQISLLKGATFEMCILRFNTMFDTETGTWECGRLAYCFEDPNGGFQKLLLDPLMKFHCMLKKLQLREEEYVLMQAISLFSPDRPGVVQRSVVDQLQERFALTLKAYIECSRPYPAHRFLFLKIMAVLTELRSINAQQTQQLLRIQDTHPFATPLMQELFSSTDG

[25] = qHTS assay for small molecule activators of the human pregnane X receptor (PXR) signaling pathway (AID 720659; call rule not given here; note: 0% is about no effect)
[26] = qHTS assay for small molecule antagonists of peroxisome proliferator-activated receptor delta signaling (AID 588535; active = well fitted inhibition curve with a large enough effect in the signal ratio, with a control signal flat, not every such curve was filed as active; the % refers to the signal ratio;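 for max response: cells co-treated with a PPAR-delta agonist as stimulator during compound exposure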); settings: HEK293T PPARd-UAS-bla, beta-lactamase FRET ratio, 18 h; 460 nm channel
Summary of the method: (§2)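 Titrations were run on PPAR-delta-UAS-bla HEK293T cells in charcoal/dextran-stripped serum, incubated 18 h at 37 C. CCF4 fluorescence (460/530 nm) after 2 h RT; Hill equation yields IC50 and maximal response.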

[27] = biological target: Peroxisome proliferator-activated receptor delta (Homo sapiens) (UniProt Q03181); assay: as above
Sequence of Peroxisome proliferator-activated receptor delta (Homo sapiens) (Q03181 whole entry, looked up): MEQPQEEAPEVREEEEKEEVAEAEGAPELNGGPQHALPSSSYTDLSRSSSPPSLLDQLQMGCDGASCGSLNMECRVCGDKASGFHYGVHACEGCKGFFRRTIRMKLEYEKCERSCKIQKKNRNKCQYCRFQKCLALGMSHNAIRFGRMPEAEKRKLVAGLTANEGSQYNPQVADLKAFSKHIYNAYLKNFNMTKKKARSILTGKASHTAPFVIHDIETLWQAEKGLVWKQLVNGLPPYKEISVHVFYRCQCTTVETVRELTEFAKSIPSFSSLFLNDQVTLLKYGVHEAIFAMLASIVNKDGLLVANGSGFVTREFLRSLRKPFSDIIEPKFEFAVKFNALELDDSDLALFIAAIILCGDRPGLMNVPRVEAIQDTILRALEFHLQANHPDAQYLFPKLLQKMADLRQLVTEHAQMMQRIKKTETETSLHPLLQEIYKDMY
Summary of the method: as §2

[28] = biological target: Vitamin D3 receptor (Homo sapiens) (UniProt P11473); assay: qHTS assay for small molecule antagonists of vitamin D receptor signaling (AID 588541)
Sequence of Vitamin D3 receptor (Homo sapiens) (P11473 whole entry, looked up): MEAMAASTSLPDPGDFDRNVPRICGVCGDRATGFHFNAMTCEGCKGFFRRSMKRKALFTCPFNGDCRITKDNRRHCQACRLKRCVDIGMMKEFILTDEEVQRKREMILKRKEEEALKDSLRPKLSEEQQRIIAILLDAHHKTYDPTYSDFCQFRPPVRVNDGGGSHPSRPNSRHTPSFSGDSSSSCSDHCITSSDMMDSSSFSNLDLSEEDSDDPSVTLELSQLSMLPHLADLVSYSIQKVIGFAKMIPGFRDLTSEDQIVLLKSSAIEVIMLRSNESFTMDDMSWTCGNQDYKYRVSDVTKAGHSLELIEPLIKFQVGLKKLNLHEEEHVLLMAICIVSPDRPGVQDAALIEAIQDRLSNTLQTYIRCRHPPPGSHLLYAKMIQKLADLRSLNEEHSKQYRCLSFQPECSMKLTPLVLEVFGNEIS
Summary of the method: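 Antagonist-mode beta-lactamase reporter assay: HEK293T VDR-UAS-bla cells were exposed to titrated compound alongside 1-alpha,25-dihydroxyvitamin D3 at 3 nM final for 16 h. Values were normalized to the 50 nM agonist control and DMSO basal, with IC50 and efficacy from Hill equation fits.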

[29] = biological target: Vitamin D3 receptor (Homo sapiens) (UniProt P11473); assay: qHTS assay for small molecule agonists of vitamin D receptor signaling (AID 588543);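 note: 0% = DMSO basal and 100% = reference agonist control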
Summary of the method: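 Reporter cells (HEK293T, VDR-UAS-bla) were seeded in medium with 2% charcoal-stripped serum and incubated 5 h, then compounds in concentration series were added for 16 h at 37 °C. Stimulation was scaled between DMSO basal and 50 nM 1α,25-dihydroxyvitamin D3.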

CC1(C)CC(NCCCCCCNC2CC(C)(C)NC(C)(C)C2)CC(C)(C)N1
-2.83%: max response [10]
inactive: Potency [1] | Potency [2] | activation [3] 6.67% | outcome [4] | Potency [5] | activation [6] -7.91% | Potency [7] | outcome [8] | Potency [9] | Potency [11] | Potency [12] | max response [14] 2.64% | activity change % (negative = inhibition) [15] -26.6% | activation [16] -1.03% | activation [17] -3.22% | activation [18] 0.472% | max response [19] -0.876% | Potency [20] | max response [21] -7.27% | max response [22] -6.6% | Potency [23] | max response [24] 1.41% | outcome [25]
-10.1%: max response [13]

CC(Cl)(Cl)C(=O)OCCOc1cc(Cl)c(Cl)cc1Cl
-6.02%: max response [10]
inactive: Potency [1] | Potency [2] | activation [3] 2.7% | outcome [4] | Potency [5] | activation [6] -10.3% | Potency [7] | Potency [27] | Potency [9] | Potency [28] | outcome [29] | Potency [11] | Potency [12] | max response [14] 0.808% | activation [16] -0.345% | activation [17] -1.51% | activation [18] 1.95% | max response [19] 6.22% | max response [22] -9.39% | Potency [23] | max response [24] -0.3%
-16.7%: max response [13]
-5.22%: max response [26]
